The source made the active and inactive calls. How the source made its calls: active means hit-call score of the fitted dose curve at least 0.9, where 1 is the maximum; inactive means score below 0.9.
Assays:
[1] = read-out: Thrombomodulin, THBD (gene 7056); assay: BSK_CASM3C_Thrombomodulin: BioMAP Diversity Plus: CASM3C Assay for Thrombomodulin Biomarker Activity (AID 2283051); details: primary human coronary artery smooth muscle cells; actives raise or lower the signal;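 further: thrombomodulin protein level measured by ELISA 24 h after dosing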
[2] = read-out: Tissue Factor, F3 (gene 2152); assay: BSK_CASM3C_TissueFactor: BioMAP Diversity Plus: CASM3C Assay for Tissue Factor Biomarker Activity (AID 2283052); details: primary human coronary artery smooth muscle cells; actives raise or lower the signal;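 further: cell surface tissue factor protein level read by ELISA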
[3] = read-out: Interferon-gamma inducible Protein 10 (IP10), CXCL10 (gene 3627); assay: BSK_hDFCGF_IP10: BioMAP Diversity Plus: hDFCGF Assay for Interferon-gamma inducible Protein 10 (IP10) Biomarker Activity (AID 2283053); details: primary human foreskin fibroblasts; actives raise or lower the signal
Outline: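 Chemical-treated human skin fibroblasts (primary) were sampled at 24 h for IP-10 by ELISA. Both increases and decreases relative to DMSO were scored.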

[4] = read-out: Urokinase-type plasminogen activator receptor (uPAR), PLAUR (gene 5329); assay: BSK_CASM3C_uPAR: BioMAP Diversity Plus: CASM3C Assay for Urokinase-type plasminogen activator receptor (uPAR) Biomarker Activity (AID 2283054); details: primary human coronary artery smooth muscle cells; actives raise or lower the signal;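 further: cell-surface uPAR protein level quantified by ELISA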
[5] = read-out: Vascular cell adhesion molecule 1 (VCAM1), VCAM1 (gene 7412); assay: BSK_CASM3C_VCAM1: BioMAP Diversity Plus: CASM3C Assay for Vascular cell adhesion molecule 1 (VCAM1) Biomarker Activity (AID 2283055); details: primary human coronary artery smooth muscle cells; actives raise or lower the signal;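 further: VCAM-1 protein level quantified by ELISA on the cells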
[6] = read-out: Collagen III, COL3A1 (gene 1281); assay: BSK_hDFCGF_CollagenIII: BioMAP Diversity Plus: hDFCGF Assay for Collagen III Biomarker Activity (AID 2283056); details: primary human foreskin fibroblasts; actives raise or lower the signal
Outline: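 Cells: human foreskin fibroblasts, primary. Dosing followed by 24 h incubation, then ELISA for collagen III. Both increases and decreases scored relative to DMSO.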

[7] = read-out: Epidermal growth factor receptor (EGFR), EGFR (gene 1956); assay: BSK_hDFCGF_EGFR: BioMAP Diversity Plus: hDFCGF Assay for Epidermal growth factor receptor (EGFR) Biomarker Activity (AID 2283057); details: primary human foreskin fibroblasts; actives raise or lower the signal
Outline: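 Cell-based multiplexed assay in primary human foreskin fibroblasts. EGFR is read by ELISA 24 h after treatment and compared with DMSO controls.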

[8] = read-out: Interleukin-8 (IL8), CXCL8 (gene 3576); assay: BSK_hDFCGF_IL8: BioMAP Diversity Plus: hDFCGF Assay for Interleukin-8 (IL8) Biomarker Activity (AID 2283058); details: primary human foreskin fibroblasts; actives raise or lower the signal
Outline: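 IL-8 levels from compound-treated primary human fibroblasts were read by ELISA at 24 h, with DMSO serving as baseline for bidirectional fitting.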

[9] = BSK_hDFCGF_Proliferation: Cell Proliferation Assessment in the BioMAP Diversity Plus: hDFCGF Assay (AID 2283059); details: primary human foreskin fibroblasts;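 further: curves fitted for both rise and fall of signal versus DMSO baseline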
Outline: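 This proliferation readout used SRB total-protein staining of human foreskin fibroblasts […], normalized to DMSO with bidirectional curve fitting.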

[10] = read-out: Macrophage colony-stimulating factor (MCSF), CSF1 (gene 1435); assay: BSK_hDFCGF_MCSF: BioMAP Diversity Plus: hDFCGF Assay for Macrophage colony-stimulating factor (MCSF) Biomarker Activity (AID 2283060); details: primary human foreskin fibroblasts; actives raise or lower the signal
Outline: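 M-CSF levels, determined by ELISA, are taken at 24 h after dosing human skin fibroblasts. Responses in either direction are fitted with DMSO serving as the baseline.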

[11] = read-out: Monokine induced gamma interferon (MIG), CXCL9 (gene 4283); assay: BSK_hDFCGF_MIG: BioMAP Diversity Plus: hDFCGF Assay for Monokine induced gamma interferon (MIG) Biomarker Activity (AID 2283063); details: primary human foreskin fibroblasts; actives raise or lower the signal
Outline: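 MIG signal, determined by ELISA, reflects 24 h chemical exposure of human skin primary fibroblasts. DMSO serves as negative control and baseline.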

[12] = read-out: Matrix Metallopeptidase 1 (MMP1), MMP1 (gene 4312); assay: BSK_hDFCGF_MMP1: BioMAP Diversity Plus: hDFCGF Assay for Matrix Metallopeptidase 1 (MMP1) Biomarker Activity (AID 2283064); details: primary human foreskin fibroblasts; actives raise or lower the signal
Outline: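 MMP1 levels quantified by ELISA 24 h after dosing human dermal fibroblast cultures, with parallel SRB total-protein staining for overt cytotoxicity. Data fitted in both directions against DMSO baseline.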

[13] = read-out: Vascular cell adhesion molecule 1 (VCAM1), VCAM1 (gene 7412); assay: BSK_hDFCGF_VCAM1: BioMAP Diversity Plus: hDFCGF Assay for Vascular cell adhesion molecule 1 (VCAM1) Biomarker Activity (AID 2283065); details: primary human foreskin fibroblasts; actives raise or lower the signal;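 on AC50: VCAM-1 protein level quantified by ELISA after 24 h chemical exposure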
Outline: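 Cells are dosed, cultured for 24 h, then VCAM-1 is quantified by ELISA; signal increases and decreases are both fitted relative to DMSO.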

[14] = read-out: Plasminogen activator inhibitor-1 (PAI1), SERPINE1 (gene 5054); assay: BSK_hDFCGF_PAI1: BioMAP Diversity Plus: hDFCGF Assay for Plasminogen activator inhibitor-1 (PAI1) Biomarker Activity (AID 2283066); details: primary human foreskin fibroblasts; actives raise or lower the signal
Outline: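 Human skin fibroblast cultures receive chemical for 24 h before PAI-1 is measured by ELISA; signal changes are fitted bidirectionally against DMSO-treated wells.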

[15] = read-out: Intercellular Adhesion Molecule 1 (ICAM1), ICAM1 (gene 3383); assay: BSK_KF3CT_ICAM1: BioMAP Diversity Plus: KF3CT Assay for Intercellular Adhesion Molecule 1 (ICAM1) Biomarker Activity (AID 2283067); details: primary human keratinocytes with fibroblasts; actives raise or lower the signal
Outline: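 Dose the keratinocyte/fibroblast co-culture, wait 24 h, measure ICAM-1 by ELISA, then fit increases or decreases against DMSO. Cytotoxicity is checked in parallel cultures by SRB total-protein staining.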

[16] = read-out: Interferon-gamma inducible Protein 10 (IP10), CXCL10 (gene 3627); assay: BSK_KF3CT_IP10: BioMAP Diversity Plus: KF3CT Assay for Interferon-gamma inducible Protein 10 (IP10) Biomarker Activity (AID 2283068); details: primary human keratinocytes with fibroblasts; actives raise or lower the signal
Outline: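 Signal is secreted/surface IP-10 by ELISA in a human primary skin co-culture of keratinocytes and foreskin fibroblasts, taken 24 h post-dosing; DMSO served as negative control.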

[17] = BSK_KF3CT_SRB: Viability Assessment in the BioMAP Diversity Plus: KF3CT Assay (AID 2283069); details: primary human keratinocytes with fibroblasts;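 further: total protein by sulforhodamine B staining as a cytotoxicity measure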
Outline: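 Cytotoxicity was gauged by SRB staining (0.1% SRB, 10% TCA fixation, 560 nm) of parallel cultures at 24 h. The cells were primary human skin keratinocytes co-cultured with fibroblasts, and activity was fitted in both directions against DMSO.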

[18] = read-out: Interleukin-1 alpha (IL1a), IL1A (gene 3552); assay: BSK_KF3CT_IL1a: BioMAP Diversity Plus: KF3CT Assay for Interleukin-1 alpha (IL1a) Biomarker Activity (AID 2283070); details: primary human keratinocytes with fibroblasts; actives raise or lower the signal
Outline: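 IL-1a was detected by ELISA 24 h after chemical treatment of a co-culture of human skin keratinocytes and foreskin fibroblasts. Gain or loss of signal was fitted against the DMSO baseline.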

[19] = read-out: TIMP metallopeptidase inhibitor 1 (TIMP1), TIMP1 (gene 7076); assay: BSK_hDFCGF_TIMP1: BioMAP Diversity Plus: hDFCGF Assay for TIMP metallopeptidase inhibitor 1 (TIMP1) Biomarker Activity (AID 2283062); details: primary human foreskin fibroblasts; actives raise or lower the signal
Outline: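 Fibroblasts from human foreskin are treated with test chemical and harvested at 24 h. TIMP-1 is quantified by ELISA, and gain or loss of signal is scored against DMSO.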

Measured: AC50

O=C(O)c1ccc([N+](=O)[O-])cc1
inactive: [1] | [2] | [3] | [4] | [5] | [6] | [7] | [8] | [9] | [10] | [11] | [12] | [13] | [14] | [15] | [16] | [17] | [18]

c1ccc2c(c1)c1cccc3ccc4cccc2c4c31
active: [18] 0.016 µM
inactive: [1] | [2] | [3] | [4] | [5] | [6] | [7] | [8] | [9] | [10] | [11] | [12] | [13] | [14] | [15] | [16] | [17]

O=C=NC1CCC(CC2CCC(N=C=O)CC2)CC1 (stereo not given)
inactive: [1] | [2] | [3] | [4] | [5] | [6] | [7] | [8] | [11] | [12] | [13] | [15] | [16] | [17] | [18]
active: [9] 28.5 µM | [10] 4.84 µM | [14] 25.6 µM

O=C(O)c1cn(C2CC2)c2cc(N3CCNCC3)c(F)cc2c1=O
inactive: [1] | [2] | [3] | [4] | [5] | [6] | [7] | [8] | [9] | [19] | [11] | [12] | [13] | [14] | [15] | [16] | [17] | [18]

CCC(=O)OCc1ccccc1
inactive: [1] | [2] | [3] | [4] | [5] | [6] | [7] | [8] | [9] | [10] | [11] | [12] | [13] | [14] | [15] | [16] | [17] | [18]

COC(=O)c1ccc(C)cc1
inactive: [1] | [2] | [3] | [4] | [5] | [6] | [7] | [8] | [9] | [10] | [11] | [12] | [13] | [14] | [15] | [16] | [17] | [18]

CC1COc2ccccc2N1C(=O)C(Cl)Cl (stereo not given)
inactive: [1] | [3] | [7] | [8] | [10] | [11] | [15] | [17]
active: [2] 4.8 µM | [4] 7.08 µM | [5] 10.2 µM | [6] 0.0289 µM | [9] 8.61 µM | [12] 20 µM | [13] 1.78 µM | [14] 0.0533 µM | [18] 0.629 µM
